PubChem BioAssay AID933 (National Center for Advancing Translational Sciences (NCATS), 2007)
Records with an inconclusive call do not appear. The source made the active and inactive calls. Calls come from the whole dose curve; as a rule, active = well fitted activation curve with a large enough effect in the signal ratio, with a control signal flat; inconclusive = small, poorly fitted or top-dose-only effect, or a change in a side signal; inactive = flat fitted curve, though single readings scatter; the % refers to the signal ratio.

biological target: Thyrotropin receptor (Homo sapiens) (UniProt P16473); experiment: Secondary Concentration-Response Assay for Agonists of the Thyroid Stimulating Hormone Receptor: HTRF Activity Detection; details: HEK293-TSHR cells, cAMP HTRF ratio, 30 min; series mostly up to 91.7 µM; activation: at the top concentration;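 for activation: HEK 293 cells stably expressing human TSHR with RO 20-1724 phosphodiesterase inhibitor; % of control where 0% means no effect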
Sequence (P16473 whole entry, looked up): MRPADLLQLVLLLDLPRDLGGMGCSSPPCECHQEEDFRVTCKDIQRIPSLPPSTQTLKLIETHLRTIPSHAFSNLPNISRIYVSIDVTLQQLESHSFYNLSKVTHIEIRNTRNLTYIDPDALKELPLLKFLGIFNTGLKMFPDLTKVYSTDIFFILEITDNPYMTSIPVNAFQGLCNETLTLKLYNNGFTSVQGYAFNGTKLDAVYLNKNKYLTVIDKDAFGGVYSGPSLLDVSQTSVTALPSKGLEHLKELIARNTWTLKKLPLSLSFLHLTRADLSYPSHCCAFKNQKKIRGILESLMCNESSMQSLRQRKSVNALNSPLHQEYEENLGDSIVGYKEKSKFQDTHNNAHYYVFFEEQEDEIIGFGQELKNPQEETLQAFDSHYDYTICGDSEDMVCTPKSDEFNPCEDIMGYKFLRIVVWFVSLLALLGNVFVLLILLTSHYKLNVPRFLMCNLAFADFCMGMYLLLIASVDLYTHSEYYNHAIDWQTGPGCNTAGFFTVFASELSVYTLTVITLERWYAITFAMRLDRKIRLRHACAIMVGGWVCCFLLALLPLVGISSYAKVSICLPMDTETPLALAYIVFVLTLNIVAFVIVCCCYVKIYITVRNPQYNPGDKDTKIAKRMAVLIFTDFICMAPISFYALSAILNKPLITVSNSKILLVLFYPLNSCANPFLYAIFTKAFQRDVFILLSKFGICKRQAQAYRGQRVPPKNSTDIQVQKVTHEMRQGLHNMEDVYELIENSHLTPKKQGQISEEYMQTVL
From the text: NIH Chemical Genomics Center [NCGC]
NIH Molecular Libraries Screening Centers Network [MLSCN]
PI Name: Dr. Marvin Gershengorn, NIH
Confirmation of Thyroid Stimulating Hormone Receptor Agonists
TSH is an alpha/beta heterodimeric glycoprotein hormone secreted from the anterior pituitary gland which belongs to the glycoprotein hormone family. The actions of TSH are mediated by a seven-transmembrane receptor, which upon TSH binding couples preferentially to the G-alpha (s) protein (Gs), resulting in activation of adenylate cyclase and increase in cyclic adenosine 3', 5' monophosphate (cAMP). The TSH receptor (THSR) is mainly expressed in thyroid follicular cells and regulates their growth and function. Recombinant TSH is used to activate TSHR in patients with thyroid cancer receiving thyroid hormone suppression therapy and to screen for residual tumor after surgery, but it is expensive and must be administered intramuscularly. An orally active small molecule TSHR agonist would serve as an invaluable research tool for studying TSHR pharmacology and physiology, and would have multiple advantages in therapeutic settings. However, no selective small molecule agonist of the TSH receptor exists, and no small molecule screen for TSHR agonists has ever been reported.
A confirmatory assay of putative TSHR agonists was conducted on a different TSHR transfected HEK 293 cell line, using an orthogonal detection technology to measure cAMP stimulation: antibody-based Homogeneous Time Resolved Fluorescence (HTRF).
NCGC Assay Protocol Summary:
Homogeneous Time Resolved Fluorescence (HTRF) cAMP Assay. HEK 293 cells stably transfected with a vector containing the TSHR and maintained under hygromycin selection were obtained from the laboratory of Dr. Marvin Gershengorn. Compounds were assayed using a HTRF cAMP detection kit (Cisbio) on the TSHR transfected cell line. Briefly, 750 cells were plated in 2.5 ul/well of complete media (DMEM containing 10 % FCS, and 100 uM RO 20-1724) in 1536 well solid bottom white plates and 23 nl/well compound in DMSO solution or controls was added. Following 30 minute incubation at room temperature, 2.5 ul/well of labeled d2 cAMP and 2.5 ul/well of anti-cAMP antibody (both diluted 1:20 in lysis buffer) were added to each well using a flying reagent dispenser (Aurora Discovery, San Diego) . Plates were measured using the Envision plate reader (PerkinElmer, Boston, MA) with excitation at 330 nm and emissions of 615 nm and 660 nm.
Keywords: Thyroid-stimulating hormone TSH, TSHR, TSHR agonist, quantitative high throughput screening, qHTS, HTS, probe identification, CNG, cAMP, cyclic nucleotide gated ion channel PubChem
Potency is the fitted concentration of half-maximal effect.

SMILES | activation | Potency
CCOC(=O)COc1ccccc1C1Nc2ccccc2C(=O)N1c1cccc(Cl)c1 (stereo not given) | 4.3% (inactive) | 
CCOC(=O)CCc1c(C)nc2c(c(C)nn2C(C)(C)C)c1C | 0.0158% [at 0.00035 µM] (inactive) | 
COc1cc(C2Nc3ccccc3C(=O)N2Cc2ccccc2)ccc1OCc1ccc(NC(C)=O)cc1 (stereo not given) | 8.19% (inactive) | 
COc1ccc(C(=O)N(Cc2ccco2)Cc2cccs2)c(O)c1 |  | 50.1 µM (active)
COc1ccc(CN(Cc2ccccc2)C(=O)c2ccccc2N)cc1COc1ccc(NC(C)=O)cc1 |  | 25.1 µM (active)
CCCS(=O)(=O)N1CCN(C(=O)c2ccc(-c3ccccc3)cc2)CC1 | 0.323% [at 0.00035 µM] (inactive) | 
COc1ccc(C2Nc3ccccc3C(=O)N2Cc2ccco2)cc1COc1ccc([N+](=O)[O-])cc1 (stereo not given) | 0.732% (inactive) | 
CC(=O)Nc1ccc(OCc2cccc(C3Nc4ccccc4C(=O)N3Cc3ccco3)c2)cc1 (stereo not given) | 6.27% (inactive) | 
CCOc1cc(C2Nc3ccccc3C(=O)N2Cc2ccco2)ccc1OCc1ccccc1Cl (stereo not given) | 0.379% (inactive) | 
COc1ccc(CN(Cc2ccccc2)C(=O)c2ccno2)cc1COc1ccc(NC(C)=O)cc1 | 29.6% (inactive) | 
COc1cc(OC)cc(C(=O)N2c3ccc(F)cc3CCC2C)c1 (stereo not given) | -0.327% [at 0.00035 µM] (inactive) | 
COc1ccc(C2Oc3ccccc3C(=O)N2Cc2ccccc2)cc1COc1ccc(NC(C)=O)cc1 (stereo not given) |  | 12.6 µM (active)
CC(C)CC(=O)Nc1cccc(-c2cn3ccsc3n2)c1 | 0.105% [at 0.00035 µM] (inactive) | 
CCOC(=O)COc1c(OC)cc(Cl)cc1C1Nc2ccccc2C(=O)N1c1ccccc1 (stereo not given) | 0.286% (inactive) | 
Oc1ccccc1-c1cc(C(F)(F)C(F)F)nc(-c2ccccc2)n1 | 0.7% [at 0.00035 µM] (inactive) | 
COc1cc2c(N3CCOCC3)cc(O)c(CC(=O)Nc3ccccc3)c2cc1OC | 0.478% [at 0.00035 µM] (inactive) | 
COc1cc(OC)c(C(=O)N(Cc2ccco2)Cc2cccs2)cc1OC | 1.09% (inactive) | 
COc1ccc(N2C(=O)c3ccccc3NC2c2ccc(OC)c(COc3ccccc3F)c2)cc1 (stereo not given) | 1.29% (inactive) | 
O=C(c1cccs1)N(Cc1ccco1)c1ccc(O)cc1 | 1.25% (inactive) | 
COc1ccc(C2Nc3ccccc3C(=O)N2Cc2ccccc2)cc1Cn1nnc2ccccc21 (stereo not given) | 2.1% (inactive) | 

SMILES | activation | Potency
CC1(C)c2ccccc2N2CC(=O)NC21/C=C/c1ccco1 (stereo not given) | 1.29% [at 0.00035 µM] (inactive) | 
COc1cc(C2Nc3ccccc3C(=O)N2c2ccc(Cl)cc2)c(Cl)cc1OCC(=O)O (stereo not given) | 0.666% (inactive) | 
O=C1c2ccccc2NC(c2cccc(F)c2)N1Cc1ccco1 (stereo not given) | 0.392% (inactive) | 
COc1ccc(C2Nc3ccccc3C(=O)N2Cc2ccccc2OC)cc1COc1ccc(NC(C)=O)cc1 (stereo not given) | 17.2% (inactive) | 
O=C1C2C3CCCC3=C3CCCC3C2C(=O)N1c1ccccc1Cl (stereo not given) | 0.928% (inactive) | 
CCn1c(=O)c(C(=O)CN2CCCc3ccccc32)c(N)n(Cc2ccccc2)c1=O | 0.971% (inactive) | 
COc1ccc(-c2nc3ccc(NC(C)=O)cc3c(=O)n2Cc2ccccc2)cc1COc1ccc(NC(C)=O)cc1 | 19.5% (inactive) | 
O=c1c2c(-c3ccccc3)csc2ncn1/N=C/c1cn(-c2ccccc2)nc1-c1cccs1 | 0.928% (inactive) | 
O=C1c2ccccc2NC(c2c(Cl)cccc2Cl)N1Cc1ccccc1 (stereo not given) | 1.83% (inactive) | 
CC1(C)CC(=O)C2=C(C1)OC(N)=C(C#N)C2CCc1ccccc1 (stereo not given) | -0.482% [at 0.00035 µM] (inactive) | 
COc1ccc(C2Nc3ccccc3C(=O)N2CCCN(C)C)cc1COc1ccc(NC(C)=O)cc1 (stereo not given) | 2.95% (inactive) | 
O=C1c2ccccc2NC(c2ccc(Cl)cc2Cl)N1Cc1ccccc1 (stereo not given) | 1.15% (inactive) | 
CN(Cc1ccco1)C(=O)Cn1c(=O)oc2cc(S(=O)(=O)NCc3ccccc3)ccc21 | 0.961% [at 0.00035 µM] (inactive) | 
COc1ccc(C2Nc3ccccc3C(=O)N2Cc2ccccc2)cc1COc1ccc(Cl)cc1Cl (stereo not given) | 1.07% (inactive) | 
CCCN1C(=O)c2ccccc2NC1c1ccc(OC)cc1O (stereo not given) | 0.32% (inactive) | 
CCOC(=O)c1cnc(-n2nc(C)cc2C)nc1-n1nc(C)cc1C | -0.245% [at 0.00035 µM] (inactive) | 
COc1ccc(C2Nc3ccccc3C(=O)N2Cc2ccc(Cl)cc2)cc1COc1ccc(NC(C)=O)cc1 (stereo not given) |  | 3.16 µM (active)
COc1ccc(C2NC(=O)c3ccccc3N2)cc1COc1ccc(NC(C)=O)cc1 (stereo not given) | 21.9% (inactive) | 
NC(=O)c1nsc(C(=O)N(CC(=O)NCc2ccc3c(c2)OCO3)C2CCCC2)c1N |  | inactive
CC1CCN(S(=O)(=O)c2cccc(C(=O)Nc3ccccn3)c2)CC1 | 0.1% [at 0.00035 µM] (inactive) | 
